Drawing on PubChem BioAssay (EPA / NIEHS), this text covers AC50 and outcome for 26 compounds.

The structures appear in SMILES notation. Several values for one entry are separate records, joined by “and”; a condition that tells them apart may be missing. Equal entries are not always repeated. Records with an inconclusive call do not appear. Activity calls are given as the source filed them. The calls were made as follows, unless noted: active = hit-call score of the fitted dose curve at least 0.9, where 1 is the maximum; inconclusive = response in the unintended direction; inactive = score below 0.9.

Assay [1] concerns the target human Caspase 5 (CASP5), CASP5 (gene 838) (UniProt P51878). The experiment in a line: NVS_ENZ_hCASP5: NovaScreen (NVS) Enzymatic Assay for human Caspase 5 (CASP5) (AID 2283137). In outline: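 Fluorescent substrate readout of CASP5 activity (loss-of-signal), measured 2 h post-dose. Protein expressed in E. coli. Primary screen duplicate at 25 uM; actives meeting threshold (e.g., 30% inhibition) rerun singleton, max 50 uM.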

In assay [2] the target is Glucocorticoid receptor (Homo sapiens) (UniProt P04150). The experiment in a line: NVS_NR_hGR: NovaScreen (NVS) Nuclear Receptor Binding Assay for human Glucocorticoid Receptor (GR) (AID 2283363).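 As to AC50: activity is loss of specific radioligand binding signal relative to DMSO.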 Put shortly: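 Filter scintillation readout of tritiated/iodinated radioligand displaced by test chemical; cell-free extracted protein; 16 h. DMSO = negative control/baseline. Duplicate single-point 25 uM screen, then concentration-response on actives.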
Chain of Glucocorticoid receptor (Homo sapiens) (P04150 whole entry, looked up): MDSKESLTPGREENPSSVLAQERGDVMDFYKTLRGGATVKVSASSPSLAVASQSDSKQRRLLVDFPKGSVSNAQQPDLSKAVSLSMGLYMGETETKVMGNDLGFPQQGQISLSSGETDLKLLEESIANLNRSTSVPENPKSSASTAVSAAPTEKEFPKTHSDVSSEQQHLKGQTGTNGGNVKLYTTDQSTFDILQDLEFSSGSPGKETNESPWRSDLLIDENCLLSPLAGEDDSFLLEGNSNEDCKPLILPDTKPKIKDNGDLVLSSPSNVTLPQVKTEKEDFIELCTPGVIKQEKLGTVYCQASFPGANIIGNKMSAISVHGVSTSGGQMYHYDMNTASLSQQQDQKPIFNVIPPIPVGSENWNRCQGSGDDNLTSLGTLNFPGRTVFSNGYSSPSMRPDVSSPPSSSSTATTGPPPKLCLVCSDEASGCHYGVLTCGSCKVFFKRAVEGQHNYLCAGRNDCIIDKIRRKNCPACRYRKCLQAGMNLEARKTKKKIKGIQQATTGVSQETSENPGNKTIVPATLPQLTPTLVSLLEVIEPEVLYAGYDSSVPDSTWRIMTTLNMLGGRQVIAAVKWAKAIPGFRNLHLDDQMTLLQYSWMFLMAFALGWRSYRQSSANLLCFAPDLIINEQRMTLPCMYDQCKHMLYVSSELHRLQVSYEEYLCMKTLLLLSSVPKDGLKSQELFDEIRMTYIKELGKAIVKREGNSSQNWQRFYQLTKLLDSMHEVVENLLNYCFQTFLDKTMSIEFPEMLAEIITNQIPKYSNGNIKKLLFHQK

Assay [3] is described as follows: STM_H9_OrnCyssISnorm_ratio: Stemina devTOX quickPredict H9 human embryonic stem cell (hESC)-based Assay for Ornithine (ORN):Cystine (CYSS) Ratio (AID 2283714). Put shortly:
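UPLC-HRMS of spent media: ORN/CYSS ratio of internal-standard-normalized percentages, DMSO (0.1%) baseline. Pluripotent H9 hESCs, 72h exposure, daily re-dosing with fresh media; last 24h media collected.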

Assay [4] in a line: TAMU_PeakParms_SingleDonor1434_QT: Texas A&M University (TAMU) 1.5-hr Human Induced Pluripotent Stem Cell (iPSC)-derived Cardiomyocytes Calcium (Ca+2) Flux Assay for Cardiotoxicity: QT (decay-rise ratio) (AID 2284235). In outline:
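Decay/rise ratio of calcium-flux fluorescence scored after 90 min exposure (37C) of donor 1434 iPSC cardiomyocytes to 0.2–100 uM (0.5% DMSO). Beat-cessation and severe-notch points removed; POD is EC05, a 5% rise over DMSO.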

Assay [5] concerns the target human Peroxisome Proliferator-activated Receptor alpha (PPARa), PPARA (gene 5465) (UniProt Q07869). The experiment in a line: NVS_NR_hPPARa: NovaScreen (NVS) Nuclear Receptor Binding Assay for human Peroxisome Proliferator-activated Receptor alpha (PPARa) (AID 2283359).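 Also: activity means loss of TR-FRET signal versus DMSO baseline.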 In outline: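 TR-FRET signal measured at 1 h post-dosing; loss-of-signal versus DMSO negative control taken as activity. Extracted gene-protein, cell-free format. Initial single-point duplicates at 25 uM, then concentration-response retests.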

The nature of assay [6]: CCTE_Deisenroth_5AR_NBTE_donor: CCTE's 5alpha-reductase NanoBRET Target Engagement Assay […], Deisenroth Lab (AID 2284319; active = hit-call score of the fitted dose curve at least 0.9, where 1 is the maximum; inactive = score below 0.9). Conditions: actives raise or lower the signal. In outline:
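In this secondary endpoint, donor luminescence from SRD5A2-NanoLuc in transfected HEK293T flags artifacts. Test chemical (10 nM - 29.9 uM) is present five hours, tracer the last two; mock-tracer wells run plate-matched; data fitted bidirectionally against DMSO.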

The nature of assay [7]: CCTE_Deisenroth_5AR_NBTE_acceptor: CCTE's 5alpha-reductase NanoBRET Target Engagement Assay - Autofluorescence Screen, Deisenroth Lab (AID 2284321; active = hit-call score of the fitted dose curve at least 0.9, where 1 is the maximum; inactive = score below 0.9;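 also: compound fluorescence in the acceptor channel under 460 nm excitation flags autofluorescence artifacts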). To be noted: actives raise or lower the signal. Put shortly: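 Using three independent plate-reader runs, nominal 100 uM chemicals were checked for intrinsic fluorescence (ex 460 nm). DMSO defined the baseline for bidirectional fitting.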

The test system of the next assay is SRD5A2 (gene 6716). Kind of assay: CCTE_Deisenroth_5AR_NBTE_ratio: CCTE's 5alpha-reductase NanoBRET Target Engagement Assay - Ratio, Deisenroth Lab (AID 2284322; active = hit-call score of the fitted dose curve at least 0.9, where 1 is the maximum; inactive = score below 0.9). Conditions: actives raise or lower the signal. In outline: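 SRD5A2-NanoLuc HEK293T; cmpd 10 nM-29.9 uM, 3 h preinc + testosterone tracer 2 h; NanoBRET ratio 650/460; bidirectional fit vs DMSO.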
Assay [8] deals with Estrogen receptor (Homo sapiens) + Estrogen receptor beta (Homo sapiens) (UniProt P03372+Q92731). Kind of assay: OT_ER_ERaERb_0480: Odyssey Thera (OT) 8-hour HEK293T Protein-Complementation Assay for Estrogen Receptor-alpha/-beta Heterodimer (AID 2283352). In outline: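 Human HEK293T cells were treated for 8 hours and receptor heterodimerisation was detected through reconstitution of a fluorescent reporter split between ER-alpha and ER-beta ligand-binding domains. Activity was analysed as gain of signal against DMSO.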
Chain of Estrogen receptor (Homo sapiens) + Estrogen receptor beta (Homo sapiens) (P03372 whole entry, looked up, the tested form may be a part): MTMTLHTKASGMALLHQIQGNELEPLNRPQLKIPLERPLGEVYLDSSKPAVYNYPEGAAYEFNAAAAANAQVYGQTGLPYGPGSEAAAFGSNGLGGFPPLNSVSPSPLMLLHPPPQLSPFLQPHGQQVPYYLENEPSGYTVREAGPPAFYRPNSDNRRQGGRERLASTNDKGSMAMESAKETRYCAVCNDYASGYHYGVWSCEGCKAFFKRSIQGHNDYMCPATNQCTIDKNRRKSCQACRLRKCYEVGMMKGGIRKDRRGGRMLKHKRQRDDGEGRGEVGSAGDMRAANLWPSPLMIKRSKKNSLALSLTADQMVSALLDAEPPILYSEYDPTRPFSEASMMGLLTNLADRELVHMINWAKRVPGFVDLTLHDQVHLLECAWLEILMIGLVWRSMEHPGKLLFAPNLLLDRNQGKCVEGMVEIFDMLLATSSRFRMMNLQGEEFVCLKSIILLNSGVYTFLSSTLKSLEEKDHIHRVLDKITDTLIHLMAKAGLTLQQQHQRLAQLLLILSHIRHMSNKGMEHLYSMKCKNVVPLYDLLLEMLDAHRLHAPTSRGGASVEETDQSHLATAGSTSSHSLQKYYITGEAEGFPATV
Chain of Estrogen receptor (Homo sapiens) + Estrogen receptor beta (Homo sapiens) (Q92731 whole entry, looked up, the tested form may be a part): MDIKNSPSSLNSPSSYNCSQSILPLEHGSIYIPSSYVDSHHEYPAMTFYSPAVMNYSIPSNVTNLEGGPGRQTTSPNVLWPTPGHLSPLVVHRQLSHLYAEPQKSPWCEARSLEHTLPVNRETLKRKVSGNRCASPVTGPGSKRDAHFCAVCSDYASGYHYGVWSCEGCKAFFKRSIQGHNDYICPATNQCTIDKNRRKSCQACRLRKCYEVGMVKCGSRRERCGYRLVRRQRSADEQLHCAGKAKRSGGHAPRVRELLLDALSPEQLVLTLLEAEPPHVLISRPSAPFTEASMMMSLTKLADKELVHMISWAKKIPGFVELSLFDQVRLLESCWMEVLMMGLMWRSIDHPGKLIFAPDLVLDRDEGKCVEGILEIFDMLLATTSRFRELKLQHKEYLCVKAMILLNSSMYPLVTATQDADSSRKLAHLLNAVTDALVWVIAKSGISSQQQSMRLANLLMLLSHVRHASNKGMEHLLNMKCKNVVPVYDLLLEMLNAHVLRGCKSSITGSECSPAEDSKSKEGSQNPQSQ

Assay [9] in a line: TOX21_PR_BLA_Followup_Agonist_viability: Viability Assessment in the Tox21 HEK293 Progesterone Receptor (PR) Agonism Beta-lactamase Follow-Up Assay (AID 2283935).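 Also: signal loss means lower viability so actives are cytotoxic.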 Put shortly: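 Luminescent ATP quantitation (CellTiter-Glo, 30 min, room temperature) in the same wells as the beta-lactamase read, on PR-UAS-bla HEK293T cells exposed to compound for 16 hr at 37C in 2% charcoal-stripped serum.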

Assay [10] is described as follows: TOX21_PR_BLA_Followup_Antagonist_viability: Viability Assessment in the Tox21 HEK293 Progesterone Receptor (PR) Antagonism Beta-lactamase Follow-Up Assay (AID 2283936).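 Also: cells exposed to compound with R5020 agonist for 16 h; hits lower the luminescence signal meaning cytotoxicity.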 Put shortly:
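PR-UAS-bla HEK293T cells in medium with 2% charcoal-stripped FBS were treated with compounds plus R5020 for 16 hr at 37C. After the beta-lactamase read, CellTiter-Glo was added to the same wells and luminescence read after 30 min at room temperature.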

Assay [11] in a line: IUF_NPC4_neurite_length_120hr: Leibniz Research Institute for Environmental Medicine (IUF) 120-hour Neuronal Morphology Assay for Neurite Length (NPC4) (AID 2284302; active = hit-call score of the fitted dose curve at least 0.9, where 1 is the maximum; inactive = score below 0.9). In outline:
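hNPC spheres (0.3 mm, fetal brain GW 16-19) on PDL/laminin, DMEM:F12 3:1 + 1% N2, 37C 5% CO2; 7 concs + solvent control, day 0-5, half medium change d3; fix 120 h, TUBB3 ICC, mean neurite length um vs DMSO.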

The nature of assay [12]: IUF_NPC4_neurite_area_120hr: Leibniz Research Institute for Environmental Medicine (IUF) 120-hour Neuronal Morphology Assay for Neurite Area (NPC4) (AID 2284305). Put shortly: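 hNPC spheres on PDL/laminin, N2 medium, 37C/5% CO2; dosed day 0, half-medium refresh day 3; fixed 120 h; TUBB3/Hoechst ICC, high-content imaging; neurite area = mean pixels per neuron (nuclei excluded); DMSO baseline, max 0.1%.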

Assay [13] in a line: IUF_NPC2-5_cytotoxicity_72hr: Cytotoxicity Assessment at 72 hours in the Leibniz Research Institute for Environmental Medicine (IUF) Neural Progenitor Cell Migration and Differentiation Assay for Cytotoxicity (NPC2-5) (AID 2284306).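 Also: LDH release into supernatant measured by resorufin fluorescence marking membrane damage.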 Put shortly: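 hNPC spheres (0.3 mm), PDL/laminin, DMEM/F12 3:1 + 1% N2; cpd from d0, 7 concs + SC, DMSO max 0.1%; half-medium refresh d3. Readout: supernatant LDH via resorufin fluorescence (RFU), 72 h; gain-of-signal fit.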

The nature of assay [14]: IUF_NPC2-5_cytotoxicity_120hr: Cytotoxicity Assessment at 120 hours in the Leibniz Research Institute for Environmental Medicine (IUF) Neural Progenitor Cell Migration and Differentiation Assay (NPC2-5) (AID 2284307). In outline:
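Membrane-integrity loss is quantified by LDH in supernatant after five days of exposure of migrating, differentiating human fetal NPC spheres; seven serially diluted concentrations are tested with DMSO kept at or below 0.1%.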

Assay [15] is described as follows: IUF_NPC2-5_cell_number_120hr: Cell Number Assessment at 120 hours in the Leibniz Research Institute for Environmental Medicine (IUF) Neural Progenitor Cell Migration and Differentiation Assay (NPC2-5) (AID 2284308; active = hit-call score of the fitted dose curve at least 0.9, where 1 is the maximum; inactive = score below 0.9;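 also: count of Hoechst-stained nuclei in migration zone around plated human neural progenitor spheres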). Put shortly: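 Seven-point serial dilutions plus solvent control were applied to plated 0.3 mm hNPC spheres at differentiation start, with medium half-replaced at day 3. Nuclei positive for Hoechst in the migration zone were enumerated at 120 h.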

Assay [16] is described as follows: IUF_NPC2-5_viability_120hr: Viability Assessment at 120 hours in the Leibniz Research Institute for Environmental Medicine (IUF) Neural Progenitor Cell Migration and Differentiation Assay (NPC2-5) (AID 2284312; active = hit-call score of the fitted dose curve at least 0.9, where 1 is the maximum; inactive = score below 0.9). Put shortly:
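Human fetal neural progenitor spheres (0.3 mm) plated on poly-D-lysine/laminin in N2 differentiation medium, exposed 120 h with half-medium refresh at day 3. Viability by alamar blue resazurin fluorescence; 7 concentrations, DMSO max 0.1%.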

The nature of assay [17]: IUF_NPC1_cytotoxicity_72hr: Cytotoxicity Assessment at 72 hours in the Leibniz Research Institute for Environmental Medicine (IUF) Neural Progenitor Cell Proliferation Assay (NPC1) (AID 2284332).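 Also: rising LDH signal means more cytotoxicity.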 In outline: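 LDH in supernatant, resazurin→resorufin fluorescence (RFU), 72 h exposure, no re-dosing. Cells: primary hNPC spheres, one per well, EGF+FGF medium, 37C/5% CO2, pH 7.2-7.6. Fit: positive direction vs baseline and dynamic range.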

Assay [18] deals with Estrogen receptor (Homo sapiens) (UniProt P03372). Kind of assay: NVS_NR_hER: NovaScreen (NVS) Nuclear Receptor Binding Assay for human Estrogen Receptor (ER) (AID 2283348). In outline: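 MCF7-derived receptor extract, radiolabelled ligand, competitive displacement. Read: scintillation counts at 18 h. DMSO = negative control/baseline. Primary 25 uM duplicate; follow-up concentration–response.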
Chain of Estrogen receptor (Homo sapiens) (P03372 whole entry, looked up): as the sequence (P03372 whole entry, looked up, the tested form may be a part) above

Assay [19] addresses D(1A) dopamine receptor (Homo sapiens) (UniProt P21728). The experiment in a line: NVS_GPCR_hDRD1: NovaScreen (NVS) G Protein-Coupled Receptor Assay for human Dopamine Receptor D1 (DRD1) (AID 2283269). In outline:
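Extracted HEK293 DRD1 is incubated 1 h with compound and a tritiated or iodinated radioligand, then filtered and counted. Screening runs 25 uM in duplicate with on-plate positive and negative controls.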

Chain of D(1A) dopamine receptor (Homo sapiens) (P21728 whole entry, looked up): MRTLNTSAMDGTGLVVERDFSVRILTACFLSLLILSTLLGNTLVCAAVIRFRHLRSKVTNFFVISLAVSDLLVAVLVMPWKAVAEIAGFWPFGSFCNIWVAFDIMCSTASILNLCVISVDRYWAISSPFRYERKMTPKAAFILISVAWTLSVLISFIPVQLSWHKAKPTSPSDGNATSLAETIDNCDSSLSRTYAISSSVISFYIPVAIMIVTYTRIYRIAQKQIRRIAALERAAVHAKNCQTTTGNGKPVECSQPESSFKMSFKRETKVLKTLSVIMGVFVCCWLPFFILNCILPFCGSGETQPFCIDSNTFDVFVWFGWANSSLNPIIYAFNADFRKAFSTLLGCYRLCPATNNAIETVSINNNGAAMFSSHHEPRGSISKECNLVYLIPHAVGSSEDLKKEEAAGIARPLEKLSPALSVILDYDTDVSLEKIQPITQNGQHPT
Chain of human Peroxisome Proliferator-activated Receptor alpha (PPARa), PPARA (gene 5465) (Q07869 whole entry, looked up): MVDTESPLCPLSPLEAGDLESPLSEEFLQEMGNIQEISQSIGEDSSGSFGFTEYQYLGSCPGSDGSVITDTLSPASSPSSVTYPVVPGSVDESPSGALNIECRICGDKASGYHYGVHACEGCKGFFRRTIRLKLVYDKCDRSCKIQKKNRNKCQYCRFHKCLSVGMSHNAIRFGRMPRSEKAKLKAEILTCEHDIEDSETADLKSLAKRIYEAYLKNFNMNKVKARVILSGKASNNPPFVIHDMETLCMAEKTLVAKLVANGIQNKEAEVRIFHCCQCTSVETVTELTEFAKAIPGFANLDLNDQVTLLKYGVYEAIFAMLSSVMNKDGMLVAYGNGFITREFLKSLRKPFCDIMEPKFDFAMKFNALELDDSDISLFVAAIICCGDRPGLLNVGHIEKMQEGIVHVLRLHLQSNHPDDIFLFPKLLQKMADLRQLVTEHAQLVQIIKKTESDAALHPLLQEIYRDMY
Chain of human Caspase 5 (CASP5), CASP5 (gene 838) (P51878 whole entry, looked up): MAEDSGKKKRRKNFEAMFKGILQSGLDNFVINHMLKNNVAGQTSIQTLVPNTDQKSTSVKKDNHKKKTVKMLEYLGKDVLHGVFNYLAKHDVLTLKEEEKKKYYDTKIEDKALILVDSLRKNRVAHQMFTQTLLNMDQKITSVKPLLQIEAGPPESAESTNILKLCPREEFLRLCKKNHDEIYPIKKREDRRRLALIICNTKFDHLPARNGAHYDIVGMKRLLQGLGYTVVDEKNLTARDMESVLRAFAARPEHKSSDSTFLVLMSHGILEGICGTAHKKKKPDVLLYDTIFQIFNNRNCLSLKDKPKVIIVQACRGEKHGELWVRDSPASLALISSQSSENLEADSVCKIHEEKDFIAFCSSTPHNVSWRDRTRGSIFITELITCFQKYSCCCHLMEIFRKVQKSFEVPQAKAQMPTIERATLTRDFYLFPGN

Turning to `O=c1c2ccccc2c(=O)c2c1cc(Cl)c1[nH]c3c([nH]c12)c(Cl)cc1c(=O)c2ccccc2c(=O)c13`, the concentration at half-maximal activity (AC50) is 0.296 µM (active) in [1], 12.9 µM (active) in [2] and 10 µM (active) in assay [3].

Regarding `CC1CCCC1.[C-]#[O+].[C-]#[O+].[C-]#[O+].[Mn]`, the AC50 in assay [4] is 9.92 µM (active).

For the compound `[CH3][Sn]([CH3])([Cl])[Cl]`, in assay [5], the call was inactive.

Turning to `C=CC(=O)OCC(CC)CCCC` (centres undefined), the call (in assay [6]; in [7]; in the assay with SRD5A2 (gene 6716)) was inactive.

In the case of `O=P(O)(Oc1ccccc1)Oc1ccccc1`, the call (in assay [6]; in [7]; in the assay with SRD5A2 (gene 6716)) was inactive.

Take `c1ccc(P(c2ccccc2)c2ccccc2)cc1`: the AC50 in [8] was 28.5 µM (active).

As to `C[C@]12CCC(=O)C(O)=C1CC[C@@H]1[C@@H]2CC[C@]2(C)C(=O)CC[C@@H]12`, the result in [9] and in [10] was inactive.

For the compound `CC(C)(C)C(O)C(Oc1ccc(-c2ccccc2)cc1)n1cncn1` (centres undefined), the outcome in [2] was inactive.

Turning to `Nc1ccc(-c2ccc(N)c(N)c2)cc1N`, the AC50 in assay [1] was 5.41 µM (active).

For the compound `Oc1cc(Cl)ccc1Cl`, the outcome (in assay [6]; in assay [7]; in the assay with SRD5A2 (gene 6716)) was inactive.

Regarding `CC(C)(c1cc(Cl)c(O)c(Cl)c1)c1cc(Cl)c(O)c(Cl)c1`, the concentration at half-maximal activity (AC50) is 20.2 µM (active) in assay [5]; 544 nM (active) and 146 nM (active) in assay [2]. The result in assay [9] and in assay [10] was inactive.

Turning to `CC(C)CCCCCCCOP(=O)(Oc1ccccc1)Oc1ccccc1`, the result in assay [4], in assay [11], in assay [12], in [13], in [14] and in [15] was inactive. Besides, the call in [16] and in [17] was inactive.

`O=[N+]([O-])c1cc(C(F)(F)F)c(Cl)c([N+](=O)[O-])c1Cl`: the compound was classed as inactive in assay [18].

Turning to `CNC(=N[N+](=O)[O-])NCC1CCOC1` (centres undefined), the result in [11], in [12], in assay [13], in assay [14], in [15] and in [16] was inactive. The compound was classed as inactive in assay [17].

For `CC(C)C(=O)Cl`, the compound was called inactive in [19].

As for `CNC(=O)Oc1cc(C)c(SC)c(C)c1`, the outcome in assay [19] was inactive.

Consider `CC1(C)[C@H](C(=O)O[C@H](C#N)c2cccc(Oc3ccccc3)c2)[C@@H]1C=C(Br)Br`, for which the result in [11], in assay [12], in assay [14], in assay [16] and in assay [17] was inactive. In addition, the AC50 in assay [13] is 3.53 µM (active); in [15], 0.461 µM (active).

For `COc1cc(OC)nc(Oc2cccc(Oc3nc(OC)cc(OC)n3)c2C(=O)O)n1`, the compound was called inactive in [5].

For `N#Cc1cc(I)c(O)c(I)c1`, the compound was called inactive in [9] and in [10].

Regarding `c1ccc2c(c1)CCCC2`, the outcome in assay [8] was inactive.

For the compound `O=C1C(Cl)=C(Cl)C(=O)C(Cl)=C1Cl`, the AC50 in assay [1] is 0.148 µM (active); in [19] it was 4.01 µM (active). Also, the result in [18] and in assay [3] was inactive.

In the case of `Cc1ccc(OP(=O)(Oc2ccc(C)cc2)Oc2ccc(C)cc2)cc1` (tested in a mixture with another compound), the AC50 in [3] is 61.9 µM (active). The outcome in assay [4], in assay [11], in [12], in assay [13], in assay [14] and in assay [15] was inactive. Also, the compound was classed as inactive in assay [16] and in [17].

As to `O=[N+]([O-])C=Cc1ccccc1`, the AC50 in assay [19] was 8.25 µM (active).

Regarding `c1cc(OCC2CO2)ccc1Cc1ccc(OCC2CO2)cc1` (centres undefined), the outcome in [18] was inactive.

In the case of `COc1cc(OC)c(OC)cc1C=O`, the compound was called inactive in assay [18].

For the compound `Cc1cc(C)c(C2=C(OC(=O)CC(C)(C)C)C3(CCCC3)OC2=O)c(C)c1`, in [8], the result was inactive.
